Shown are actives, neighbours in structure and some others; about 6.3% of the full set was active somewhere.
Spn DPM-DC inh: S. pneumoniae DPM-DC inhibition; purified DPM-DC, PK/LDH coupled NADH fluorescence; actives 0.49% (n = 65,000); calls only at 10 µM;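 active = the 320 compounds with the highest percent inhibition in the single-dose primary screen, excluding strongly autofluorescent ones, cut at about 32% in these data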;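 note: kinetic rate of NADH fluorescence loss reporting ADP formed by the decarboxylase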
MK inhibit: S. pneumoniae mevalonate kinase inhibition; purified MK, PK/LDH-coupled NADH absorbance 340 nm; inhibition, % at 10 µM; actives 0.48% (n = 65,000); AID 555;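 active = ranked among the strongest by inhibition in the single 10 µM screen, a fixed top-ranked set picked for dose follow-up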
Autofluor 339: intrinsic fluorescence of library compounds, ex339/em460 – biochemical, MLSMR library, data from DPM-DC assay, artefact control, profiling panel | compound autofluorescence, ex339/em460 nm, NADH buffer; hits give high values; 1 = no-compound wells, NADH background | fluorescence fold increase at 10 µM | AID 709 | actives 5.5% (n = 65,000);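 active = at 10 µM, mean starting fluorescence two-fold or more over control wells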;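 note: signal is the first read of a kinetic run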
NADH enzymes: inhibition of NAD/NADH coupling enzymes, library profiling; coupled PK/LDH NADH assays, four targets; IC50, µM (titrated, usually from 10 µM); AID 774; actives 0.02% (n = 65,000);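 active = single-dose screening hits from any of four coupled enzyme assays that gave an IC50 when retested across doses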;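 note: the DPM-DC format reads NADH fluorescence rather than 340 nm absorbance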
A340 absorber: compound absorbs light at 340 nm; compound absorbance at 340 nm, fold over control; fold change at 10 µM; 65,000 tested, under 10 active;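 active = at 10 µM dose, initial 340 nm absorbance at least 2 fold that of control wells; inactive = change under 2 fold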;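 note: initial absorbance extrapolated from kinetic A340 decline of NADH oxidation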
PMK inhibit: inhibitors of Streptococcus pneumoniae phosphomevalonate kinase; inhibition, % at 10 µM; purified PMK, PK/LDH-coupled NADH absorbance 340 nm; actives 0.49% (n = 65,000); AID 539;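 active = top-ranked compounds by inhibition in the single 10 µM screen, taking a fixed number of the strongest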
Of the large screens only hits and unclear results are named; the others gave an inactive call; [ ] = remark or other dose.

Cc1ccc(OCC(=O)O)c(-n2nc3ccccc3n2)c1	none
CCCc1cc(=O)[nH]c(/N=C(/NC(=O)c2ccccc2)Nc2ccc3c(c2)OCCO3)n1	none
CCC1CCCCN1CCCNC(=O)Cn1nc(-c2ccc(C)cc2)ccc1=O (stereo not given)	none
Cc1cccc(N2CCN(C(=O)Cc3c(C(=O)O)[nH]c4ccc(Cl)cc34)CC2)c1C	none
Cc1cc(C)n(CCc2nc3c4ccccc4n(CC(=O)Nc4ccc(Cl)cc4F)c(=O)n3n2)n1	none
CCN(C(=O)c1coc(=O)c(Br)c1)c1ccc2c(c1)OCO2	Autofluor 339 3.35 (not shown: Spn DPM-DC inh)
COCCNC(=O)c1cnn2c(C(F)(F)F)cc(-c3ccc4c(c3)OCO4)nc12	Spn DPM-DC inh active, Autofluor 339 2.5
CC(CCc1ccccc1)NC(=O)c1ccncc1 (stereo not given)	none
N#CC1=C2C=CC=CN2CC1=O	Autofluor 339 2.3 (not shown: Spn DPM-DC inh)
c1ccc2[nH]c(-c3cscn3)nc2c1	none
Fc1ccc(Cn2nnnc2CN2CCc3ccccc3C2)cc1	none
COc1cc(NC(=O)c2ccc3c(c2)OCO3)ccc1NC(=O)C(C)C	none
CN1CCN(C(=O)Nc2cccc3ccccc23)CC1	Autofluor 339 2.1 (not shown: Spn DPM-DC inh)
COc1ccc(-c2cc(N)n(S(=O)(=O)c3c(F)c(F)c(F)c(F)c3F)n2)cc1OC	none
CCOC(=O)CSc1nc(-c2ccc3c(c2)OCO3)ccc1C#N	Autofluor 339 2.25 (not shown: Spn DPM-DC inh)
Cc1cc(NCCCN2CCOCC2)n2nc(C)c(-c3ccccc3)c2n1	none
CCOC(=O)N1C(=O)c2cc(OC)ccc2S1(=O)=O	NADH enzymes 19µM, PMK inhibit 29
Cc1ccc(C)c(S(=O)(=O)C(C#N)c2nc3ccccc3nc2N2CCCC2)c1 (stereo not given)	Autofluor 339 3.4 (not shown: Spn DPM-DC inh)
COC(=O)Nc1ccc2c(c1)N(C(=O)CCN1CCN3CCCC3C1)c1ccccc1S2 (stereo not given)	none
CCOC(=O)C1=C(C)NC(=O)NC1c1ccc(N(CC)CC)cc1 (stereo not given)	none
CC(=O)Nc1cccc(-c2nc3ccc(NC(C)=O)cc3[nH]2)c1	Autofluor 339 4.9 (not shown: Spn DPM-DC inh)
O=C(COc1ccc(Cl)cc1Cl)N(Cc1ccco1)C1CCS(=O)(=O)C1 (stereo not given)	none
COc1ccc(-c2nnc3sc(-c4ccco4)nn23)cc1OC	none
CCCC(=O)N1CCN(c2nc(CC(C)C)c3c(c2C#N)CCC3)CC1	Autofluor 339 2.2 (not shown: Spn DPM-DC inh)
Cc1cc(=O)oc2ccc(OCC(=O)N3CCC(C)CC3)cc12	Spn DPM-DC inh active
CC(Oc1ccc(Cl)cc1Cl)C(=O)Nc1ccc2oc(-c3ccncc3)nc2c1 (stereo not given)	Autofluor 339 3.83 (not shown: Spn DPM-DC inh)
O=C(Cc1c(F)cccc1Cl)N1CCCC1	none
COc1cccc(Cn2c(=S)[nH]c3ccc(N4CCOCC4)cc3c2=O)c1	Spn DPM-DC inh active, Autofluor 339 3.7
Cc1cc(C)c2c(n1)nn1c(NCCCn3ccnc3)cc(C)nc21	Autofluor 339 3.91 (not shown: Spn DPM-DC inh)
Cc1cc2c(c(=O)o1)C(Cc1ccccc1)C(C#N)=C(N)O2 (stereo not given)	none
Cc1ccc2[nH]c(=O)c3cc(C(=O)N4CCN(C(=O)c5ccco5)CC4)sc3c2c1	Autofluor 339 2.03 (not shown: Spn DPM-DC inh)
CCOC(=O)c1cc2c(=O)n3ccccc3nc2n(CCOC)c1=NC(=O)c1ccncc1	Autofluor 339 2.2 (not shown: Spn DPM-DC inh)
Cc1ccc2c(CC(=O)Nc3nc(C)cs3)coc2c1	none
C=CCSc1nnc2nc3c(nn12)c1cc(C)ccc1n3CC=C	none
CCN1CCCC1CNC(=O)c1cc2c(-c3cccc(OC)c3)nn(C)c2s1 (stereo not given)	Autofluor 339 4.98 (not shown: Spn DPM-DC inh)
CC(=O)c1cc2cc(O)ccc2o1	Autofluor 339 4.4 (not shown: Spn DPM-DC inh)
CN1CC=C2C(C#N)=C(N)C(C#N)(C#N)[C@H](c3cccc(Cl)c3)C2C1 (stereo not given in full)	none
CCn1cc(C(=O)NCc2ccccn2)c(=O)c2cc(F)c(N3CCN(C)CC3)cc21	none
CCOC(=O)c1c(C)n(OCc2ccccc2)c2ccc3nonc3c12	Autofluor 339 2.2 (not shown: Spn DPM-DC inh)
O=C(O)c1cc(-c2ccco2)nc2ccccc12	Autofluor 339 3.7 (not shown: Spn DPM-DC inh)
CCOc1ccccc1-c1nc(C(N)=O)c2[nH]c(=O)n(-c3ccc(F)cc3)c2n1	Autofluor 339 2.1 (not shown: Spn DPM-DC inh)
COC(C(=O)Nc1cccc(F)c1)c1ccccc1 (stereo not given)	none
Cc1ccc2cc(C#N)c(NCc3ccco3)nc2c1	Autofluor 339 3.8 (not shown: Spn DPM-DC inh)
Cc1cc(C)nc(N2CCCC(C(=O)Nc3cc(F)ccc3C)C2)n1 (stereo not given)	none
COC(=O)c1[nH]c2cccc(OC)c2c1NC(=O)CCN1CCC(C(N)=O)CC1	Autofluor 339 2.9
O=C(c1cc2nc(-c3ccccc3)cc(C(F)(F)F)n2n1)N1CCCC1	none
O=C1CCCC2=C1C1(CCCCC1)N=C(Nc1nc3ccccc3s1)N2	Autofluor 339 2.3
COc1ccccc1Oc1coc2c(CN3CCN(C)CC3)c(O)ccc2c1=O	Autofluor 339 3 (not shown: Spn DPM-DC inh)
O=C(Nc1nc2ccccc2[nH]1)c1ccc(F)cc1	none
Cc1onc(-c2ccccc2)c1C(=O)Nc1cccc(C#N)c1	none
CC(=O)N1CSCC1C(=O)N1CCN(c2ccc(N3CCOCC3)nn2)CC1 (stereo not given)	Autofluor 339 2.1 (not shown: Spn DPM-DC inh)
Cc1ccc2cc3cc(C(=O)NCCC(C)C)oc3nc2c1	Autofluor 339 5.1 (not shown: Spn DPM-DC inh)
CCOC(=O)c1ccccc1NC(=O)c1cccs1	none
CCCNc1ncccc1C(N)=O	Autofluor 339 3.4 (not shown: Spn DPM-DC inh)
O=C(CN1CCOCC1)Nc1c2c(nc3ccccc13)N(Cc1ccccc1)CC2	Autofluor 339 3.7 (not shown: Spn DPM-DC inh)
CCOc1ccc(CN2CCN(S(=O)(=O)c3ccc(NC(C)=O)cc3)CC2)cc1OC	MK inhibit 63
COc1ccccc1CN1C(=S)SC(C)(C)C1NO (stereo not given)	none
COc1ccc(-c2nnc(Nc3nc4c(OC)cccc4s3)o2)c(OC)c1	Spn DPM-DC inh active, Autofluor 339 2.3
CCc1c(C)sc(NC(=O)c2cccs2)c1C(=O)OC(C)C	Autofluor 339 2.1 (not shown: Spn DPM-DC inh)
CC1(C(=O)N(CC(=O)NC2CCCC2)Cc2ccco2)CC(=O)N=C2C=CC=CN21 (stereo not given)	Autofluor 339 4.8 (not shown: Spn DPM-DC inh)
CC(C)CCN1C(=O)c2ccc(C(=O)NCC3CCCO3)cc2C1=O (stereo not given)	none
c1ccn2c(c1)nc1c2nc2ccccn21	Autofluor 339 3.8 (not shown: Spn DPM-DC inh)
O=C(N=C1SCC(=O)N1c1ccccc1Cl)c1ccco1	none
COc1ccc(CC(=O)Nc2cccc(-c3nnc(-c4ccco4)o3)c2)cc1	none
Cc1ccc(-c2nn3c(-c4ccco4)nnc3c3ccccc23)cc1S(=O)(=O)N1CCOCC1	none
Clc1ccc2c(c1)[C@H]1OCC[C@H]1[C@@H](c1ccco1)N2	Spn DPM-DC inh active[fluoresces], Autofluor 339 2.3
CCCc1nc(SCC(N)=O)[nH]c(=O)c1CC	none
Cc1coc2cc3oc(=O)c4c(c3cc12)CCC4	Spn DPM-DC inh active[may fluoresce], Autofluor 339 2.8

Assay outcomes: PubChem BioAssay, SRMLSC
